Measurements reported in the supplement of paper PMC10849652.
About 7,900 targets were measured; listed, in parts, are those with a hit and a random draw of the rest. About 0.6% of all pairs of compound and target were hits. Unmarked numbers belong to inactive results.

Assays:
Assay in all cases: log2 fold change, soluble protein after heating vs DMSO (PISA); higher = thermal stabilisation; K562 cells, 10 uM, 30 min; active = over 0.2 and 3.5 SD of the protein, either way, in both replicates (recomputed)
[1] = compound: CS(=O)(=O)c1ccc(-c2cnc(N)c(C(=O)Nc3ccccc3)n2)cc1
In short: (§1)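 K562 cells at 2×10^6 cells/mL were exposed to 10 μM compound for 30 min, then aliquots were heated for 3 min across 48°C-58°C, pooled, and extracted in PBS containing 0.5% NP-40 at 4°C. The supernatant after 21,000xg for 90 min was taken as soluble protein and measured by TMTpro 16plex LC-MS/MS with channel sums equalised. Thermal stability is reported relative to control samples, with values from duplicates. Fold changes are given on a log2 scale.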

crizotinib = compound: C[C@@H](Oc1cc(-c2cnn(C3CCNCC3)c2)cnc1N)c1c(Cl)ccc(F)c1Cl [crizotinib]
In short: as §1

[2] = compound: C[C@@H]1COCCN1C2=NC(=NC(=C2)C3(CC3)S(=O)(=O)C)C4=C5C=CNC5=CC=C4
In short: as §1

[3] = compound: C[C@H](C1=CC=C(C=C1)C(=O)NC2=C3C=CNC3=NC=C2)N
In short: as §1

gandotinib = compound: Cc1cc(Nc2cc(CN3CCOCC3)c3nc(C)c(Cc4ccc(Cl)cc4F)n3n2)n[nH]1 [gandotinib]
In short: as §1

tozasertib = compound: Cc1cc(Nc2cc(N3CCN(C)CC3)nc(Sc3ccc(NC(=O)C4CC4)cc3)n2)n[nH]1 [tozasertib]
In short: as §1

doramapimod = compound: Cc1ccc(-n2nc(C(C)(C)C)cc2NC(=O)Nc2ccc(OCCN3CCOCC3)c3ccccc23)cc1 [doramapimod]
In short: as §1

ispinesib = compound: Cc1ccc(C(=O)N(CCCN)[C@@H](c2nc3cc(Cl)ccc3c(=O)n2Cc2ccccc2)C(C)C)cc1 [ispinesib]
In short: as §1

duvelisib = compound: C[C@H](Nc1ncnc2nc[nH]c12)c1cc2cccc(Cl)c2c(=O)n1-c1ccccc1 [duvelisib]
In short: as §1

[4] = compound: Cc1cc(SCc2sc(-c3ccc(C(F)(F)F)cc3)nc2C)ccc1OCC(=O)O
In short: as §1

SLC38A7 (UniProt Q9NVC3)
log2 fold change [1]: -0.018
log2 fold change (crizotinib): -0.449
log2 fold change [2]: 0.045
log2 fold change [3]: -0.009
log2 fold change (gandotinib): -0.412
log2 fold change (tozasertib): 0.052
log2 fold change (doramapimod): 0.035
log2 fold change (ispinesib): -0.842 (active)

SLC29A3 (UniProt Q9BZD2)
log2 fold change [1]: 0.014
log2 fold change (crizotinib): -0.559 (active)
log2 fold change [2]: -0.098
log2 fold change [3]: 0.078
log2 fold change (duvelisib): 0.069
log2 fold change (tozasertib): 0.097
log2 fold change [4]: 0.055
log2 fold change (doramapimod): 0.015
log2 fold change (ispinesib): -1.02 (active)

SMAD9 (UniProt O15198)
log2 fold change [1]: 0.016
log2 fold change (crizotinib): 0.019
log2 fold change [2]: 0.068
log2 fold change [3]: 0.037
log2 fold change (duvelisib): 0.014
log2 fold change (gandotinib): -0.197
log2 fold change (tozasertib): -0.069
log2 fold change [4]: 0.074
log2 fold change (doramapimod): -0.013
log2 fold change (ispinesib): -0.169

SRXN1 (UniProt Q9BYN0)
log2 fold change [1]: 0.009
log2 fold change (crizotinib): -0.295
log2 fold change [2]: 0.09
log2 fold change [3]: -0.091
log2 fold change (gandotinib): 0.01
log2 fold change (tozasertib): -0.086
log2 fold change (doramapimod): 0.076
log2 fold change (ispinesib): -0.16

TBC1D10B (UniProt Q4KMP7)
log2 fold change [1]: 0.012
log2 fold change (crizotinib): -0.04
log2 fold change [2]: 0.013
log2 fold change [3]: -0.153
log2 fold change (duvelisib): 0
log2 fold change (gandotinib): 0.046
log2 fold change (tozasertib): -0.022
log2 fold change [4]: 0.092
log2 fold change (doramapimod): 0.021
log2 fold change (ispinesib): 0.083

SNX2 isoform 2 (UniProt O60749)
log2 fold change [1]: 0.135
log2 fold change (crizotinib): -0.145
log2 fold change [2]: 0.071
log2 fold change [3]: 0.108
log2 fold change (duvelisib): 0.015
log2 fold change [4]: -0.029
log2 fold change (doramapimod): 0.17

TBC1D5 isoform 2 (UniProt Q92609)
Sequence of UniProt Q92609 (Q92609 whole entry, looked up): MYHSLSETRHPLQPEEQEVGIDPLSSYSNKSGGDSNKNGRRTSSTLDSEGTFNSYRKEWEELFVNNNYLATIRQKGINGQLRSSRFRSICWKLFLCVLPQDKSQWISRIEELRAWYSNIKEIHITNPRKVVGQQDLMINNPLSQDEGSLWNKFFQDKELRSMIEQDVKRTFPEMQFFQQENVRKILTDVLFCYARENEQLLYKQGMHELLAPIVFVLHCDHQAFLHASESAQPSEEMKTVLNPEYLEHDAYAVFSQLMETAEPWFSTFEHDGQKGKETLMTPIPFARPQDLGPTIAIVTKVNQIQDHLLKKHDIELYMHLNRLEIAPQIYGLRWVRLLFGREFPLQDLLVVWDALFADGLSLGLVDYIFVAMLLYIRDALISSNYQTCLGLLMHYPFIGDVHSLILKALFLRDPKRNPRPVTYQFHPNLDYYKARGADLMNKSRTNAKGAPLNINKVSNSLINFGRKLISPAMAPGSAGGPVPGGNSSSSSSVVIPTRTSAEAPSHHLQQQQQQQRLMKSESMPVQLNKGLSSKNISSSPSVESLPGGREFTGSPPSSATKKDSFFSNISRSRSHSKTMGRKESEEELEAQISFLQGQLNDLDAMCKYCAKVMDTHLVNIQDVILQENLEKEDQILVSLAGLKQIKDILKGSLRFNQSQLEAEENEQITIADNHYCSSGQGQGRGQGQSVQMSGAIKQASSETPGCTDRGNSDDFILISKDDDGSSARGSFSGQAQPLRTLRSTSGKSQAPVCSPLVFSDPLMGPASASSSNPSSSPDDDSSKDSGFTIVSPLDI
log2 fold change [1]: 0
log2 fold change (crizotinib): -0.24
log2 fold change [2]: -0.003
log2 fold change [3]: 0.084
log2 fold change (duvelisib): -0.072
log2 fold change (gandotinib): -0.255
log2 fold change (tozasertib): 0.007
log2 fold change [4]: 0.142
log2 fold change (doramapimod): -0.031
log2 fold change (ispinesib): -0.268

SLC25A4 (UniProt P12235)
Sequence of UniProt P12235 (P12235 whole entry, looked up): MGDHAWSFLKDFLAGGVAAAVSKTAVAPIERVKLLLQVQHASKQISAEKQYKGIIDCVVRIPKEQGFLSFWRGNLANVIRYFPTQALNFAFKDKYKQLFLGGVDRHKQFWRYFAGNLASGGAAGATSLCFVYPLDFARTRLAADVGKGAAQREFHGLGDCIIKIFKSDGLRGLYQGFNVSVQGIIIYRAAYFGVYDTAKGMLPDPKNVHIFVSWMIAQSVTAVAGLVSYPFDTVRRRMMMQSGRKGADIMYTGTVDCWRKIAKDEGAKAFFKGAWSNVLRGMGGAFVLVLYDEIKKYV
log2 fold change [1]: 0.004
log2 fold change (crizotinib): 0.112
log2 fold change [2]: 0.093
log2 fold change [3]: 0.01
log2 fold change (duvelisib): 0.012
log2 fold change (gandotinib): -0.004
log2 fold change (tozasertib): -0.072
log2 fold change [4]: -0.034
log2 fold change (doramapimod): -0.053
log2 fold change (ispinesib): 0.028

TAOK1 (UniProt Q7L7X3)
log2 fold change [1]: -0.002
log2 fold change (crizotinib): -0.035
log2 fold change [2]: 0.011
log2 fold change [3]: -0.08
log2 fold change (duvelisib): -0.012
log2 fold change (gandotinib): -0.029
log2 fold change (tozasertib): -0.027
log2 fold change [4]: 0.023
log2 fold change (doramapimod): 0.021
log2 fold change (ispinesib): -0.001

SMARCB1 (UniProt Q12824)
Sequence of UniProt Q12824 (Q12824 whole entry, looked up): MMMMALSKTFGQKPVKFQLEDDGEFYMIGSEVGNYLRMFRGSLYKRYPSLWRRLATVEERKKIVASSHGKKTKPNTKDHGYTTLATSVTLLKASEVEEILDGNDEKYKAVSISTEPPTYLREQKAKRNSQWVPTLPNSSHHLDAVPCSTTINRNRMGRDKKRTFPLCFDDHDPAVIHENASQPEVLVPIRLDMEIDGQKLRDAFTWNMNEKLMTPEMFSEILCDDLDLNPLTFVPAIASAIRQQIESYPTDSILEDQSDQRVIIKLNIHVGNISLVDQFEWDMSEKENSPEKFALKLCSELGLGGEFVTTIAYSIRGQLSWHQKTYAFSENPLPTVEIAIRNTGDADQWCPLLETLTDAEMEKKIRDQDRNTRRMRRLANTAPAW
log2 fold change [1]: 0.024
log2 fold change (crizotinib): -0.128
log2 fold change [3]: 0.284
log2 fold change (duvelisib): 0.241
log2 fold change (gandotinib): 0.49
log2 fold change (tozasertib): 0.252
log2 fold change [4]: 0.097
log2 fold change (doramapimod): 0.049

SMARCA4 (UniProt P51532)
log2 fold change [1]: 0.216
log2 fold change (crizotinib): 0.01
log2 fold change [2]: 0.036
log2 fold change [3]: 0.188
log2 fold change (duvelisib): 0.065
log2 fold change (gandotinib): 0.042
log2 fold change [4]: -0.064
log2 fold change (doramapimod): 0.085
log2 fold change (ispinesib): -0.248

STXBP5 (UniProt Q5T5C0)
Sequence of UniProt Q5T5C0 (Q5T5C0 whole entry, looked up): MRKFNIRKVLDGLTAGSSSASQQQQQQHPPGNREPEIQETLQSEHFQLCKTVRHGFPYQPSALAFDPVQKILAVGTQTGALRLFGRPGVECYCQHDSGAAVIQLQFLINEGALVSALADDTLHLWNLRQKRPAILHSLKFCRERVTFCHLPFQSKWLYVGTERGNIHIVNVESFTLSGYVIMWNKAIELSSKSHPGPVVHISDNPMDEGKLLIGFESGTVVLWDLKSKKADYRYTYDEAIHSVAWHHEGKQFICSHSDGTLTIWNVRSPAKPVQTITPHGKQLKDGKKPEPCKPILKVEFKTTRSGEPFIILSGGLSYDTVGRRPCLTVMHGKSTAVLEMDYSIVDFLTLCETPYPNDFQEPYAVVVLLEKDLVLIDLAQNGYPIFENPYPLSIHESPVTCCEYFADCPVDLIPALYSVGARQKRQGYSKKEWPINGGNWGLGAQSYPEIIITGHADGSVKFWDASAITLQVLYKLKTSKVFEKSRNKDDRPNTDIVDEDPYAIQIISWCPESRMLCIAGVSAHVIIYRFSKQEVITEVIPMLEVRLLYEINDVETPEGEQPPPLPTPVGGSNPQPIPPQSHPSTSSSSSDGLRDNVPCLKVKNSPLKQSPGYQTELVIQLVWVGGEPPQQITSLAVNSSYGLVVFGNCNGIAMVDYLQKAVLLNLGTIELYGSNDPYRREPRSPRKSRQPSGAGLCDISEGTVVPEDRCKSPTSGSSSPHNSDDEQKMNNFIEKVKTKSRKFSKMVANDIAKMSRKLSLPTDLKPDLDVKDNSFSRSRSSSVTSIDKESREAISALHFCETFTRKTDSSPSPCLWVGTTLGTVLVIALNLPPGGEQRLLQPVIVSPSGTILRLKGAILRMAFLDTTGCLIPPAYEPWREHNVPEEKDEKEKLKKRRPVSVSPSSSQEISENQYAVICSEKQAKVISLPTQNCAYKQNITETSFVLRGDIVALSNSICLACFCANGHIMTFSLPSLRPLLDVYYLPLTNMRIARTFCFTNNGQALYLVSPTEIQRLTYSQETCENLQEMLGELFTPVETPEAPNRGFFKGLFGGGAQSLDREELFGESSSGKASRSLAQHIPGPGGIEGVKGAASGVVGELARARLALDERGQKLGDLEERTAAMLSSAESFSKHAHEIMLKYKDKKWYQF
log2 fold change [1]: -0.021
log2 fold change (crizotinib): -0.024
log2 fold change [2]: 0.006
log2 fold change [3]: 0.047
log2 fold change (duvelisib): 0.066
log2 fold change (gandotinib): -0.029
log2 fold change (tozasertib): 0.017
log2 fold change [4]: -0.002
log2 fold change (doramapimod): 0.026
log2 fold change (ispinesib): -0.058

TIMM44 (UniProt O43615)
log2 fold change [1]: -0.028
log2 fold change (crizotinib): -0.207
log2 fold change [2]: 0.056
log2 fold change [3]: -0.015
log2 fold change (duvelisib): 0.085
log2 fold change (gandotinib): -0.258
log2 fold change (tozasertib): -0.038
log2 fold change [4]: 0.091
log2 fold change (doramapimod): -0.035
log2 fold change (ispinesib): -0.128

SRSF9 (UniProt Q13242)
log2 fold change [1]: -0.11
log2 fold change (crizotinib): 0.058
log2 fold change [2]: -0.539
log2 fold change [3]: 0.389
log2 fold change (duvelisib): -0.142
log2 fold change (gandotinib): 0.4
log2 fold change [4]: -0.048
log2 fold change (doramapimod): 0.26
log2 fold change (ispinesib): -0.255

SRSF7 (UniProt Q16629)
Sequence of UniProt Q16629 (Q16629 whole entry, looked up): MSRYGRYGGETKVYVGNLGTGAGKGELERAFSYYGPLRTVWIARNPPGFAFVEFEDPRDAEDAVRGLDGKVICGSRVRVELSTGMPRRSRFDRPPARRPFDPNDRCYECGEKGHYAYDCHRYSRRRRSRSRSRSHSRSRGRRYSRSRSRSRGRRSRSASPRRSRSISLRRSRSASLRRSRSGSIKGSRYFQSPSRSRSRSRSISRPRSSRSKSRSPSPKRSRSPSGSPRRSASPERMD
log2 fold change [1]: -0.096
log2 fold change (crizotinib): 0.008
log2 fold change [2]: -0.311
log2 fold change [3]: 0.045
log2 fold change (duvelisib): -0.093
log2 fold change (gandotinib): 0.319
log2 fold change (tozasertib): -0.005
log2 fold change [4]: -0.025
log2 fold change (doramapimod): 0.073
log2 fold change (ispinesib): -0.089

STARD9 (UniProt Q9P2P6)
log2 fold change [1]: 0.144
log2 fold change (crizotinib): 0.141
log2 fold change [2]: 0.012
log2 fold change [3]: 0.049
log2 fold change (duvelisib): -0.06
log2 fold change (gandotinib): 0.04
log2 fold change (tozasertib): 0.013
log2 fold change [4]: 0.028
log2 fold change (doramapimod): 0.074
log2 fold change (ispinesib): -0.146

STK26 (UniProt Q9P289)
Sequence of UniProt Q9P289 (Q9P289 whole entry, looked up): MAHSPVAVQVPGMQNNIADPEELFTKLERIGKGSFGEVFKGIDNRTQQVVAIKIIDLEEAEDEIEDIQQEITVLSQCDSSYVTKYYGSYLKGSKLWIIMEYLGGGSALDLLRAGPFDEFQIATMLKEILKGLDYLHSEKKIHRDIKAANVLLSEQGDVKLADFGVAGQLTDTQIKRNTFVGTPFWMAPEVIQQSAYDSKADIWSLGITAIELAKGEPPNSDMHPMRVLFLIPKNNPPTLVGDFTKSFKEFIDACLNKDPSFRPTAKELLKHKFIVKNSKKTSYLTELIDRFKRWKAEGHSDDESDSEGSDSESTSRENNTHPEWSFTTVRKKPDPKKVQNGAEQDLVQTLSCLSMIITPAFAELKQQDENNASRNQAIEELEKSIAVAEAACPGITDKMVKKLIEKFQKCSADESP
log2 fold change [1]: -0.019
log2 fold change (crizotinib): -0.308 (active)
log2 fold change [2]: 0.123
log2 fold change [3]: 0.049
log2 fold change (duvelisib): -0.01
log2 fold change (gandotinib): -0.061
log2 fold change (tozasertib): -0.11
log2 fold change [4]: -0.01
log2 fold change (doramapimod): -0.034
log2 fold change (ispinesib): -0.146

SPR (UniProt P35270)
log2 fold change [1]: -0.006
log2 fold change (crizotinib): 0.125
log2 fold change [2]: 0.058
log2 fold change [3]: -0.059
log2 fold change (duvelisib): 0.109
log2 fold change (gandotinib): 0.288
log2 fold change (tozasertib): 0.154
log2 fold change [4]: -0.025
log2 fold change (doramapimod): -0.05
log2 fold change (ispinesib): -0.103

SLC38A2 (UniProt Q96QD8)
Sequence of UniProt Q96QD8 (Q96QD8 whole entry, looked up): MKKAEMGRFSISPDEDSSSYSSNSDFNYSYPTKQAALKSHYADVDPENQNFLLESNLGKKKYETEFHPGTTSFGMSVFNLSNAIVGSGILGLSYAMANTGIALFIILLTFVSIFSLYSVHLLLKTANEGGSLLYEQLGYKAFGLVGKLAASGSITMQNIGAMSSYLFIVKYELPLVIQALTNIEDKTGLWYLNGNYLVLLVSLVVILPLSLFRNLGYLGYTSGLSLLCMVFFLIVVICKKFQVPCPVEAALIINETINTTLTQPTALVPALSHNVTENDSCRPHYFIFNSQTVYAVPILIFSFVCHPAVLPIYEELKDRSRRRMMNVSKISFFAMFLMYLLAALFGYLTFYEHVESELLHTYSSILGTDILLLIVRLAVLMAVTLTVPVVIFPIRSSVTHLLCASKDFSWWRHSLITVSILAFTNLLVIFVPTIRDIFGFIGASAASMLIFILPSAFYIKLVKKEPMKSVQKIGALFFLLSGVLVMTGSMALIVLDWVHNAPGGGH
log2 fold change [1]: 0.031
log2 fold change (crizotinib): 0.028
log2 fold change [2]: 0.075
log2 fold change [3]: -0.075
log2 fold change (duvelisib): 0.068
log2 fold change (tozasertib): -0.009
log2 fold change [4]: 0
log2 fold change (doramapimod): -0.03
log2 fold change (ispinesib): -0.049

TFB2M (UniProt Q9H5Q4)
log2 fold change [1]: -0.013
log2 fold change (crizotinib): -0.06
log2 fold change [2]: 0.096
log2 fold change [3]: 0.025
log2 fold change (duvelisib): 0.049
log2 fold change (gandotinib): -0.19
log2 fold change (tozasertib): 0.013
log2 fold change [4]: 0.033
log2 fold change (doramapimod): -0.024
log2 fold change (ispinesib): -0.044

STAT5A (UniProt P42229)
log2 fold change [1]: 0.02
log2 fold change (crizotinib): -0.002
log2 fold change [2]: 0.08
log2 fold change [3]: -0.036
log2 fold change (duvelisib): 0.019
log2 fold change (gandotinib): -0.033
log2 fold change (tozasertib): 0.119
log2 fold change [4]: 0.14
log2 fold change (doramapimod): -0.047
log2 fold change (ispinesib): 0.275

TFR2 (UniProt Q9UP52)
log2 fold change [1]: 0.068
log2 fold change (crizotinib): -0.182
log2 fold change [2]: -0.001
log2 fold change [3]: -0.016
log2 fold change (duvelisib): 0.032
log2 fold change (gandotinib): 0.03
log2 fold change (tozasertib): -0.023
log2 fold change [4]: -0.038
log2 fold change (doramapimod): -0.019
log2 fold change (ispinesib): -0.097

SSX2 (UniProt Q16385)
Sequence of UniProt Q16385 (Q16385 whole entry, looked up): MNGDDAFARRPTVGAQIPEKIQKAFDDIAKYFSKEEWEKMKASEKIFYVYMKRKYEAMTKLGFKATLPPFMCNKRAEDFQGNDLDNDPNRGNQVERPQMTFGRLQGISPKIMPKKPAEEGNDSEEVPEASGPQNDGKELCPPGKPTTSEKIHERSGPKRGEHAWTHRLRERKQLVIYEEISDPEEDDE
log2 fold change [1]: -0.024
log2 fold change (crizotinib): 0.062
log2 fold change [2]: 0.05
log2 fold change [3]: 0.053
log2 fold change (duvelisib): 0.036
log2 fold change (gandotinib): -0.003
log2 fold change (tozasertib): 0.031
log2 fold change [4]: -0.009
log2 fold change (doramapimod): -0.043
log2 fold change (ispinesib): -0.029

TMBIM6 isoform 2 (UniProt P55061)
Sequence of UniProt P55061 (P55061 whole entry, looked up): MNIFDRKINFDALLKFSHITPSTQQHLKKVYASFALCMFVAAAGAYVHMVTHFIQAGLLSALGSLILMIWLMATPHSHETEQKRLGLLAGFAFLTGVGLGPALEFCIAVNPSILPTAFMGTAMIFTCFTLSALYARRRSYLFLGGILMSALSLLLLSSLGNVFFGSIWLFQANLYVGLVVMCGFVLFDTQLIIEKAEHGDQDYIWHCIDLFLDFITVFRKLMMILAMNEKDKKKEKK
log2 fold change [1]: -0.066
log2 fold change (crizotinib): -0.451 (active)
log2 fold change [2]: 0.033
log2 fold change [3]: -0.049
log2 fold change (duvelisib): 0.046
log2 fold change (tozasertib): -0.066
log2 fold change [4]: -0.03
log2 fold change (doramapimod): -0.053
log2 fold change (ispinesib): -0.407

TBC1D20 isoform 3 (UniProt Q96BZ9)
log2 fold change [1]: 0.039
log2 fold change (crizotinib): -0.121
log2 fold change [2]: 0.088
log2 fold change [3]: 0.036
log2 fold change (gandotinib): -0.078
log2 fold change (doramapimod): 0.05
log2 fold change (ispinesib): 0.113

SLC30A7 (UniProt Q8NEW0)
log2 fold change [1]: -0.01
log2 fold change (crizotinib): 0.014
log2 fold change [2]: -0.022
log2 fold change [3]: -0.048
log2 fold change (duvelisib): 0.081
log2 fold change (gandotinib): -0.348 (active)
log2 fold change (tozasertib): -0.05
log2 fold change [4]: -0.007
log2 fold change (doramapimod): -0.057
log2 fold change (ispinesib): -0.016

TARS2 (UniProt Q9BW92)
log2 fold change [1]: 0.022
log2 fold change (crizotinib): 0.024
log2 fold change [2]: 0.094
log2 fold change [3]: -0.002
log2 fold change (duvelisib): 0.049
log2 fold change (gandotinib): -0.173
log2 fold change (tozasertib): 0.057
log2 fold change [4]: 0.009
log2 fold change (doramapimod): 0.015
log2 fold change (ispinesib): -0.094

SQSTM1 (UniProt Q13501)
log2 fold change [1]: 0.1
log2 fold change (crizotinib): -0.149
log2 fold change [2]: -0.059
log2 fold change [3]: 0.042
log2 fold change (duvelisib): 0
log2 fold change (gandotinib): 0.168
log2 fold change (tozasertib): 0.044
log2 fold change [4]: -0.027
log2 fold change (doramapimod): 0.008
log2 fold change (ispinesib): -0.019

SLC35A1 (UniProt P78382)
Sequence of UniProt P78382 (P78382 whole entry, looked up): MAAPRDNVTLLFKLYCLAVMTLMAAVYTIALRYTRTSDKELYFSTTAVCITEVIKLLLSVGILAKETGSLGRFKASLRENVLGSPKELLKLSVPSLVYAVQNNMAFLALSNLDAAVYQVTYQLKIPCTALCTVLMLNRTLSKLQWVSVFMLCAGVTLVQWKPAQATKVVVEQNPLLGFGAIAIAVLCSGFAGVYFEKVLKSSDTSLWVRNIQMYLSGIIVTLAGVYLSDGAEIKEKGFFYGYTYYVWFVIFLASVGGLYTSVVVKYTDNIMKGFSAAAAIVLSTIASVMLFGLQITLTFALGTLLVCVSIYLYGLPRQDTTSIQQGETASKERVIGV
log2 fold change [1]: -0.017
log2 fold change (crizotinib): 0.056
log2 fold change [2]: 0.044
log2 fold change [3]: -0.196
log2 fold change (duvelisib): -0.005
log2 fold change (tozasertib): -0.036
log2 fold change [4]: 0.074
log2 fold change (doramapimod): -0.039
log2 fold change (ispinesib): 0.04

TBC1D9B (UniProt Q66K14)
log2 fold change [1]: 0.041
log2 fold change (crizotinib): -0.084
log2 fold change [2]: 0.016
log2 fold change [3]: 0.008
log2 fold change (duvelisib): 0.01
log2 fold change (gandotinib): 0.024
log2 fold change (tozasertib): 0.055
log2 fold change [4]: 0.072
log2 fold change (doramapimod): 0.007
log2 fold change (ispinesib): -0.127

SNX15 (UniProt Q9NRS6)
Sequence of UniProt Q9NRS6 (Q9NRS6 whole entry, looked up): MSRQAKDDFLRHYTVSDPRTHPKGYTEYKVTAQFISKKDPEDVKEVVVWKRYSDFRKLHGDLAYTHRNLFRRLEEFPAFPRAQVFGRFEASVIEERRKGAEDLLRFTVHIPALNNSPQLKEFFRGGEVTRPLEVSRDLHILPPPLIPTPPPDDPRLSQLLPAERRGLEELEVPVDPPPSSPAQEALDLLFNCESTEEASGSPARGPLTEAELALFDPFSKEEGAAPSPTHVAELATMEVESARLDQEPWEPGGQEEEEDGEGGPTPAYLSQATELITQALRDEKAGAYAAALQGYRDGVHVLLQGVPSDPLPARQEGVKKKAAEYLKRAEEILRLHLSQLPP
log2 fold change [1]: 0.064
log2 fold change (crizotinib): 0.002
log2 fold change [3]: 0.153
log2 fold change (duvelisib): -0.012
log2 fold change (gandotinib): -0.061
log2 fold change (tozasertib): 0.063
log2 fold change [4]: -0.043
log2 fold change (doramapimod): 0.136
log2 fold change (ispinesib): -0.132
